Compounds without any hit were thinned out: in the full panel of roughly 83,000, 20% have a hit.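 Interpretation: 100, growth as untreated; towards 0, rising growth inhibition; 0, no net growth; 0 to -100, cell death. Compounds scoring below 10 were considered active.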 A number with no mark means an inactive call. Calls of active or inactive are those of the source.
Columns and labels:
Experiment in all cases: NCI-60 one-dose screen, 48 h (100 = growth as untreated, 0 = no growth, -100 = all killed)
Settings in all cases: 10 µM unless noted
HCT-15 colon = system: HCT-15 colon
HT29 colon = system: HT29 colon
SNB-75 CNS = system: SNB-75 CNS
SNB-19 CNS = system: SNB-19 CNS
U251 CNS = system: U251 CNS
PC-3 prostate = system: PC-3 prostate
SK-MEL-5 melanoma = system: SK-MEL-5 melanoma
UACC-62 melanoma = system: UACC-62 melanoma
LOX IMVI melanoma = system: LOX IMVI melanoma
SK-MEL-28 melanoma = system: SK-MEL-28 melanoma
SK-MEL-2 melanoma = system: SK-MEL-2 melanoma
EKVX NSCLC = system: EKVX NSCLC
SN12C renal = system: SN12C renal
UO-31 renal = system: UO-31 renal
TK-10 renal = system: TK-10 renal
ACHN renal = system: ACHN renal
CAKI-1 renal = system: CAKI-1 renal
A498 renal = system: A498 renal
CCRF-CEM leukemia = system: CCRF-CEM leukemia
MOLT-4 leukemia = system: MOLT-4 leukemia

Compound | growth (HCT-15 colon) | growth (HT29 colon) | growth (SNB-75 CNS) | growth (SNB-19 CNS) [%] | growth (U251 CNS) | growth (PC-3 prostate) | growth (SK-MEL-5 melanoma) | growth (UACC-62 melanoma) | growth (LOX IMVI melanoma) | growth (SK-MEL-28 melanoma) | growth (SK-MEL-2 melanoma) | growth (EKVX NSCLC) | growth (SN12C renal) | growth (UO-31 renal) | growth (TK-10 renal) | growth (ACHN renal) | growth (CAKI-1 renal) | growth (A498 renal) [%] | growth (CCRF-CEM leukemia) | growth (MOLT-4 leukemia)
CCCCCCCCCCCC1=NC(C)(C)CN1CC(C)O (stereo not given) | 6.24% (active) | -48.3% (active) | 61.8% | 96.8 | 33.9% | 51.4% | 34% | -49.4% (active) | 6.88% (active) | 59.8% | 63.4% | 68.8% | 69.8% | 47.6% | 91.7% | 80.2% | 69.8% | 99.8 | 25.5% | 25.4%
CCCCCCCCCCCCCC1=NC(C)(C)CN1C(C)C | -65.1% (active) | -57.5% (active) | -41.1% (active) | 28.9 | -63.5% (active) | -37.6% (active) | -86.7% (active) | -70.8% (active) | -74.1% (active) | -73% (active) | -66.3% (active) | -2.5% (active) | 9.87% (active) | -65.1% (active) | -73% (active) | -67.2% (active) | -67% (active) | 87.7 | -44.1% (active) | -58.5% (active)
CC1CCN(CCCCCOc2ccc3oc4ccc(Cl)cc4c(=O)c3c2)CC1 | -21.5% (active) | 1.54% (active) | 93.5% | 79.6 | 49.5% | 55.1% | 11.6% | -43.5% (active) | 7.78% (active) | 64.7% | 88.1% | 75.1% | 70.9% | 63.1% | 75.7% | 93.8% | 80.3% | 78.7 | 40.4% | 26.6%
COc1cc(C2CC(=O)Nc3c2cnn3C)cc(OC)c1OC (stereo not given) | 107% | 105% | 92% | 108 | 100% | 108% | 105% | 106% | 106% | 119% | 113% | 119% | 114% | 90.7% | 117% | 108% | 106% | 113 | 114% | 102%
CC(=O)OC[C@H]1O[C@@H](n2c(=O)cc(N)[nH]c2=O)C(OC(C)=O)[C@@H]1OC(C)=O (stereo not given in full) | 99.7% | 106% | 75.9% | 98.7 | 97.7% | 95.3% | 99.5% | 94.6% | 99.9% | 110% | 105% | 104% | 103% | 78.6% | 97.8% | 101% | 88.8% | 98.1 | 111% | 108%
CCOC(=O)C1C(=O)C=C(c2ccccc2)CC1c1sc(N(C)Cc2ccccc2)nc1Cl (stereo not given) | 94.3% | 91.2% | 89.1% | 89.7 | 92.7% | 76.4% | 92.7% | 61.4% | 88.2% | 109% | 84.4% | 87.9% | 94.3% | 76.1% | 107% | 95.3% | 68.7% | 107 | 84% | 71.1%
Cc1nc(N)nc2c1CCC(Nc1ccccc1)S2 (stereo not given) | 100% | 104% | 98.3% | 111 | 103% | 90.6% | 99.1% | 108% | 97% | 114% | 102% | 103% | 101% | 79.2% | 105% | 102% | 94% | 97 | 90.9% | 90.2%
CC(CN1CCN(CC(C)Nc2ccnc3cc(Cl)ccc23)CC1)Nc1ccnc2cc(Cl)ccc12 (stereo not given) | -1.75% (active) | -19.7% (active) | -26.8% (active) | 31.6 | 0.467% (active) | 26.2% | -97.6% (active) | -62.7% (active) | -86.1% (active) | -91.4% (active) | -37.9% (active) | 67.3% | 57.7% | -49.5% (active) | -48% (active) | 19.1% | 11.2% | 84.7 | 5.14% (active) | 4.88% (active)
CCOC(=O)CCN(CCC(=O)OCC)c1ccccc1 | 101% | 99.7% | 93.9% | 104 | 92.5% | 93% | 96.4% | 99.4% | 95.8% | 117% | 96.7% | 115% | 110% | 77.8% | 101% | 100% | 116% | 127 | 61.7% | 96.5%
COC1(OC)C2(Cl)CCC1(Cl)C(Cl)=C2Cl | 95% | 101% | 95.6% | 105 | 97.8% | 100% | 102% | 101% | 94.2% | 107% | 95.2% | 104% | 96.8% | 94.6% | 119% | 109% | 109% | 91 | 103% | 105%
CCN(CCC#N)c1ccccc1 | 108% | 109% | 98.6% | 106 | 103% | 90.8% | 111% | 98.2% | 102% | 113% | 106% | 101% | 90.8% | 89.1% | 117% | 112% | 97.7% | 130 | 93.6% | 101%

From PubChem BioAssay (NCI)
